Source: publication PMC5540273 (PLoS ONE, 2017)

Columns and labels:
Conditions in all cases: concentration: 1 μM, replicates: in singlicate; n = 1
[1] = test system: STK36
[2] = test system: STK39
[3] = test system: SYK
[4] = test system: SgK110
[5] = test system: T1, TAK1
T1 construct: gene MAP3K7

[6] = test system: TAOK1
[7] = test system: TAOK2
[8] = test system: TAOK3
[9] = test system: TBK1
[10] = test system: TEC
[11] = test system: TESK1
[12] = test system: TGFBR1
[13] = test system: TGFBR2
[14] = test system: TIE1
[15] = test system: T2, TIE2
T2 construct: gene TEK

[16] = test system: TLK1
[17] = test system: TLK2
[18] = test system: TNIK
[19] = test system: TNK1
[20] = test system: TNK2
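Note: KINOMEscan kinase panel screen.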

Structure (SMILES)	%Inh [1]	%Inh [2]	%Inh [3]	%Inh [4]	%Inh [5]	%Inh [6]	%Inh [7]	%Inh [8]	%Inh [9]	%Inh [10]	%Inh [11]	%Inh [12]	%Inh [13]	%Inh [14]	%Inh [15]	%Inh [16]	%Inh [17]	%Inh [18]	%Inh [19]	%Inh [20]
O=C(NC1CCN(c2ccnc(Nc3ccc(F)cc3)n2)C1)c1cc2ccccc2s1 (stereo not shown) [GSK1379716]	0%	4%	42%	0%	0%	0%	0%	0%	20%	16%	31%	39%	0%	24%	0%	7%	0%	1%	0%	21%
CN1CCN(CCCNc2nccc(-c3c(-c4ccc(F)cc4)nn4cc(C(F)(F)F)ccc34)n2)CC1 [GW621581]	97.6%	3%	10%	0%	0%	4%	0%	8%	0%	0%	10%	72%	44%	16%	9%	2%	0%	24%	0%	0%
c1ccc(-c2cnc3nccnn23)cc1 [AH20685]	0%	0%	26%	0%	0%	0%	0%	0%	0%	0%	0%	0%	0%	0%	0%	0%	0%	0%	9%	0%
Cl.Cl.NCC(C(=O)Nc1cc(Br)c(-c2ccnc3[nH]ccc23)s1)c1ccccc1 (stereo not shown) [GSK1269851]	0%	44%	7%	0%	0%	0%	0%	0%	7%	11%	0%	0%	0%	51%	6%	0%	0%	11%	6%	12%
CC(=O)Nc1nc2cnc(Nc3cc(NC(=O)c4cccc(C5(C#N)CC5)c4Cl)ccc3C)nc2s1	0%	0%	5%	19%	3%	0%	0%	0%	0%	0%	0%	4%	0%	7%	8%	14%	0%	16%	88%	0%
COc1ccc(CNC(=O)NC2CCN(c3ccnc(Nc4ccc(F)cc4)n3)CC2)cc1 [GSK1379788]	0%	0%	21%	0%	0%	0%	0%	0%	2%	0%	2%	18%	0%	0%	0%	0%	0%	0%	9%	2%
COc1cc2c(cc1OCCN1CCNCC1)ncc1c3ccc(C#N)cc3[nH]c21	6%	33%	0%	0%	95.1%	0%	4%	2%	81%	0%	2%	20%	0%	1%	5%	25%	0%	76%	4%	0%
Oc1cc(Nc2ccnc3cc(I)ccc23)ccc1F [GW552771]	0%	21%	19%	0%	0%	0%	0%	0%	0%	12%	13%	62%	99.9%	0%	0%	10%	0%	47%	4%	2%
CN(C)Cc1ccc(-c2ccc3c(Nc4ccc(Oc5ccccn5)cc4)ccnc3c2)o1 [GW567148]	0%	0%	0%	0%	23%	0%	0%	0%	7%	49%	0%	0%	0%	19%	0%	0%	0%	20%	29%	40%
O=C(Nc1cccc(-c2nn3ccccc3c2-c2ccnc(Nc3cccc(F)c3)n2)c1)c1c(F)ccc(F)c1Cl [GSK357952]	99.3%	35%	16%	0%	0%	33%	0%	34%	3%	60%	0%	2%	19%	48%	22%	0%	0%	0%	91.6%	21%
COC(=O)Nc1nc2ccc(Oc3ccc(NC(=O)Nc4cc(C(F)(F)F)ccc4F)cc3)cc2n1C.Cl [GW692089]	22%	0%	52%	0%	38%	0%	0%	0%	0%	0%	0%	7%	0%	97%	97.3%	0%	33%	10%	0%	0%
CCS(=O)(=O)c1ccc(OC)c(Nc2nccc(-c3c(-c4cccc(NC(=O)c5c(F)cccc5F)c4)nn4ncccc34)n2)c1 [GSK326180]	99.7%	16%	4%	0%	0%	0%	0%	0%	21%	4%	2%	22%	0%	47%	37%	3%	0%	0%	85%	48%
Fc1ccc(-c2ncn(C3CCNCC3)c2-c2ccnc(Oc3ccc(-c4ccccc4)cc3)n2)cc1 [SB-245391]	8%	14%	0%	0%	42%	28%	6%	20%	8%	5%	19%	59%	16%	46%	31%	3%	35%	11%	10%	0%
FC(F)(F)c1ccc(/C=C/c2cncnc2Nc2ccc3[nH]c(Cc4ccccc4)nc3c2)cc1 [GW709199]	0%	0%	10%	9%	0%	0%	0%	0%	36%	14%	2%	28%	0%	0%	15%	0%	0%	0%	0%	0%
CN1CCN(Cc2cccc(-c3ccc4c(Nc5ccc(Oc6ccccc6)cc5)ccnc4c3)c2)CC1 [GW578342]	0%	6%	0%	6%	13%	0%	0%	0%	16%	70%	2%	0%	0%	10%	0%	78%	0%	98.8%	70%	7%
COc1cccc(-c2ccc3c(NC(=O)C4CC4)n[nH]c3n2)c1 [SB-710903]	0%	17%	19%	0%	0%	30%	4%	0%	13%	0%	36%	27%	0%	0%	0%	3%	0%	82%	0%	9%
NCCCC(NC(=O)c1cc(Br)c(-c2ccnc3[nH]ccc23)s1)c1ccccc1.O=C(O)C(F)(F)F.O=C(O)C(F)(F)F (stereo not shown) [GSK1287544]	0%	0%	0%	58%	0%	34%	0%	0%	0%	0%	16%	0%	0%	73%	15%	0%	0%	3%	0%	0%
